PubChem BioAssay (NCATS)
Results filed as inconclusive are left out. Entries that show only a call come without a potency. The source made the active and inactive calls. The call rests on the fitted dose curve.

The compounds below were run against Nucleoprotein (Lymphocytic choriomeningitis virus (strain Armstrong)) (UniProt P09992) (assay: qHTS for Inhibitors of the Functional Ribonucleoprotein Complex (vRNP) of Lymphocytic Choriomeningitis Arenaviruses (LCMV): LCMV Primary Screen - GLuc reporter signal (AID 1347086; further: nearly all actives have a fitted effect of over 70% in size)). Settings: LCMV minigenome vRNP cell assay, Gaussia luciferase reporter; series mostly up to 57.5 µM.
Chain of Nucleoprotein (Lymphocytic choriomeningitis virus (strain Armstrong)) (P09992 whole entry, looked up): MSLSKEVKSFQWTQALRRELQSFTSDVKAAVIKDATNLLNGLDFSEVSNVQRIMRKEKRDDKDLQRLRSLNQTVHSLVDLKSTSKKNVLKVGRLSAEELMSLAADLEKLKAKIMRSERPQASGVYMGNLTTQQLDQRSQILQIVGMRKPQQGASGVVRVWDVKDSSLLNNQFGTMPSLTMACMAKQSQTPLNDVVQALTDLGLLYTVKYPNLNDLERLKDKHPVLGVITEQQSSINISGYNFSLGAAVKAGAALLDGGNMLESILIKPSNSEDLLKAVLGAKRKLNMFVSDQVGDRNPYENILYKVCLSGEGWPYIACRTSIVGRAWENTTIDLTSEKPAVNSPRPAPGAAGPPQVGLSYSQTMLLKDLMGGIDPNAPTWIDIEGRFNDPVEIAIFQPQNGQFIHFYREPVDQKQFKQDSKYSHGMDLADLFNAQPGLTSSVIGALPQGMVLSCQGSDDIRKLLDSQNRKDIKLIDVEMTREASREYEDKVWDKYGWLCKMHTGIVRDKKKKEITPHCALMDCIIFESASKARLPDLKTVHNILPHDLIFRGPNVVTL

Structure (SMILES)	Potency
C/C=C(/C)C(=O)OC(C)(C)[C@@H]1Cc2c(ccc3ccc(=O)oc23)O1	inactive
CO[C@H]1C=CO[C@@]2(C)Oc3c(C)c(O)c4c(O)c(c(C=NN5CCN(C)CC5)c(O)c4c3C2=O)NC(=O)C(C)=CC=C[C@H](C)[C@H](O)[C@@H](C)[C@@H](O)[C@@H](C)[C@H](OC(C)=O)[C@H]1C	inactive
CC1NC(C(=O)O)Cc2c1[nH]c1ccccc21 (configuration not stated)	inactive
O=C1N[C@@H](Cc2c[nH]c3ccccc23)C(=O)N[C@H]1Cc1ccccc1	inactive
C=CC(O)CCCCC (configuration not stated)	inactive
COc1cc(O)cc2c1[C@@H]1Oc3c(ccc(O)c3CC=C(C)C)[C@@H]1CO2	inactive
COc1cc(-c2oc3cc(O)cc(O)c3c(=O)c2O[C@@H]2O[C@H](CO)[C@@H](O)[C@H](O)[C@H]2O)cc(OC)c1O	inactive
CCCCCCCCCOC(C)=O	inactive
CC1(C)O[C@@H]1COc1c2ccoc2cc2oc(=O)ccc12	inactive
CC(C)(COP(=O)(O)OP(=O)(O)OC[C@H]1O[C@@H](n2cnc3c(N)ncnc32)[C@H](O)[C@@H]1OP(=O)(O)O)[C@H](O)C(=O)NCCC(=O)NCCS	inactive
CCCCc1ccc(O)cc1	inactive
O=C(OCCc1ccccc1)c1ccccc1	inactive
O=C(O)c1cccc(C(=O)O)n1	inactive
COc1ccc(CCC(N)=O)cc1OC	inactive
CC1(C)CCC[C@@]2(C)CC=C(C(=O)O)[C@@H]3C[C@]312	inactive
CCCCCCCCCCCCCC	inactive
CC(=O)O[C@@H]1[C@H]2CC[C@@H]3[C@]1(C[C@@H](OC(C)=O)[C@@]1(O)C([C@@H]4O[C@@H]4C1(C)C)[C@]3(C)O)C[C@@]2(C)O (some centres not stated)	inactive
O=C(/C=C/c1ccccc1)NCCc1cnc[nH]1	inactive
COc1c2c(nc3occc13)C(CC=C(C)C)(OC)C(O)CC2 (configuration not stated)	inactive
ClC1=C(Cl)[C@]2(Cl)[C@@H]3[C@@H](Cl)[C@H]4O[C@H]4[C@@H]3C1(Cl)C2(Cl)Cl	inactive
O=C(O)[C@@H]1Cc2c([nH]c3ccccc23)C2CCC(=O)N21 (some centres not stated)	inactive
COc1ccc2c3c([nH]c2c1)C(C)NCC3 (configuration not stated)	inactive
